B1: unnamed (peptide)
chain: FPNIPGKSL
B2: unnamed (peptide)
chain: APRWLEEEAAL
B3: unnamed (peptide)
chain: IPIGGGTSV
B4: unnamed (peptide)
chain: QPASFAVSL
B5: unnamed (peptide)
chain: SPASRSISL
B6: unnamed (peptide)
chain: SPASFLRSL
B7: unnamed (peptide)
chain: NPRLNILDTL
B8: unnamed (peptide)
chain: GPIYPGHGM
B9: unnamed (peptide)
chain: YPRMQVTVF
B10: unnamed (peptide)
chain: APKSPSSEWL
B11: unnamed (peptide)
chain: YPRAQLEVSAL
B12: unnamed (peptide)
chain: APAPPTTTTI
B13: unnamed (peptide)
chain: VPMPLPTVL
B14: unnamed (peptide)
chain: RPALPSTQQL
B15: unnamed (peptide)
chain: APDKHHITPLL
B16: unnamed (peptide)
chain: TPMPKDVRQSL
B17: unnamed (peptide)
chain: KPHLPSVTYL
B18: unnamed (peptide)
chain: NVKKVSLEL
B19: unnamed (peptide)
chain: APAGLPRETL
B20: unnamed (peptide)
chain: IPDHFRPPL
B21: unnamed (peptide)
chain: VIRELSRAL
B22: unnamed (peptide)
chain: KPINVRVTTM
B23: unnamed (peptide)
chain: RPIESPGGSVL
B24: unnamed (peptide)
chain: LPGISREAL
B25: unnamed (peptide)
chain: LPSKPSSTL
B26: unnamed (peptide)
chain: SPRDPVLTL
B27: unnamed (peptide)
chain: QPRDPSSTL
B28: unnamed (peptide)
chain: SPRFPAQYL
B29: unnamed (peptide)
chain: RPLPGALGV
B30: unnamed (peptide)
chain: VPNAGRGLV
B31: unnamed (peptide)
chain: HPREPLPPIQ
B32: unnamed (peptide)
chain: IPSSHPVSL
B33: unnamed (peptide)
chain: HPREPALGP
B34: unnamed (peptide)
chain: RPAGPVAVGI
B35: unnamed (peptide)
chain: SPRVQFQSL
B36: unnamed (peptide)
chain: RPAEVGGMQL

In all, about 1,400 sequences were measured (“thermal melting temperature (Tm) of peptide-HLA complex”: median about 60, lowest 2% from about 45 on). The full list was thinned out, with the lowest values kept by preference.
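Further: lysates heated 10 min at 37–73 °C, complexes pulled down with pan-HLA I antibody, peptide signal by DIA-MS relative to 37 °C, Tm where half the complex is unfolded.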

This assay has as its target HLA-B*07:02. The experiment in a line: thermal melting temperature (Tm) of peptide-HLA complex; higher = more thermostable pHLA complex. Conditions: C1R-B*07:02.
Take B1: the thermal melting temperature came out at 62 °C.

With B2, the thermal melting temperature was found to be 62.7 °C.

In the case of B3, the thermal melting temperature is 41.6 °C.

Turning to B4, the thermal melting temperature is 62.8 °C.

Take B5: the thermal melting temperature worked out at 61 °C.

For B6, the thermal melting temperature was found to be 40.6 °C.

As for B7, the thermal melting temperature stood at 51.2 °C.

B8 had a thermal melting temperature of 59.2 °C.

Sequence B9 had a thermal melting temperature of 61.9 °C.

B10 gave a thermal melting temperature of 51.9 °C.

Take B11: the thermal melting temperature was 61.5 °C.

B12: the thermal melting temperature is 61 °C.

B13 showed a thermal melting temperature of 62.6 °C.

Consider B14, for which the thermal melting temperature came out at 57.6 °C.

B15 gave a thermal melting temperature of 43.7 °C.

Consider B16, for which the thermal melting temperature came out at 44.5 °C.

As to B17, the thermal melting temperature turned out to be 60.8 °C.

Sequence B18 had a thermal melting temperature of 44.3 °C.

B19 had a thermal melting temperature of 58.1 °C.

As to B20, the thermal melting temperature worked out at 60.4 °C.

In the case of B21, the thermal melting temperature was 45.3 °C.

Sequence B22 displayed a thermal melting temperature of 56 °C.

The sequence B23 gave a thermal melting temperature of 45.3 °C.

Sequence B24 yielded a thermal melting temperature of 41.3 °C.

Sequence B25 gave a thermal melting temperature of 58.1 °C.

In turn, B26 yielded a thermal melting temperature of 64.4 °C.

The sequence B27 showed a thermal melting temperature of 43.5 °C.

As for B28, the thermal melting temperature was determined as 62.6 °C.

Turning to B29, the thermal melting temperature is 59 °C.

Sequence B30 yielded a thermal melting temperature of 58.5 °C.

B31 showed a thermal melting temperature of 51.3 °C.

B32 returned a thermal melting temperature of 56.2 °C.

Sequence B33 registered a thermal melting temperature of 55.3 °C.

Regarding B34, the thermal melting temperature came to 43.3 °C.

B35 yielded a thermal melting temperature of 61.7 °C.

B36 came in with a thermal melting temperature of 59.1 °C.

The values are drawn from the supplement of paper PMC7726561.
